The whole screen tested about 220,000 compounds, of which about 910 (0.41%) were called active. The sample holds actives, similar compounds and a random draw of the others, so the mix is not that of the screen. Entries with a potency or affinity are not part of this list. A number with no mark means an inactive call.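 The calls were made as follows: active = primary inhibition above the hit cutoff, then over 50% inhibition at one or more dose response concentrations (cut at about 23% in these data, passing the limit was not always enough); inconclusive = conflicting primary data, or primary hits not chosen for dose response; inactive = low primary inhibition, or under 50% at every dose.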

Sequence of Aminopeptidase N (Plasmodium falciparum (isolate 3D7)) (O96935 whole entry, looked up): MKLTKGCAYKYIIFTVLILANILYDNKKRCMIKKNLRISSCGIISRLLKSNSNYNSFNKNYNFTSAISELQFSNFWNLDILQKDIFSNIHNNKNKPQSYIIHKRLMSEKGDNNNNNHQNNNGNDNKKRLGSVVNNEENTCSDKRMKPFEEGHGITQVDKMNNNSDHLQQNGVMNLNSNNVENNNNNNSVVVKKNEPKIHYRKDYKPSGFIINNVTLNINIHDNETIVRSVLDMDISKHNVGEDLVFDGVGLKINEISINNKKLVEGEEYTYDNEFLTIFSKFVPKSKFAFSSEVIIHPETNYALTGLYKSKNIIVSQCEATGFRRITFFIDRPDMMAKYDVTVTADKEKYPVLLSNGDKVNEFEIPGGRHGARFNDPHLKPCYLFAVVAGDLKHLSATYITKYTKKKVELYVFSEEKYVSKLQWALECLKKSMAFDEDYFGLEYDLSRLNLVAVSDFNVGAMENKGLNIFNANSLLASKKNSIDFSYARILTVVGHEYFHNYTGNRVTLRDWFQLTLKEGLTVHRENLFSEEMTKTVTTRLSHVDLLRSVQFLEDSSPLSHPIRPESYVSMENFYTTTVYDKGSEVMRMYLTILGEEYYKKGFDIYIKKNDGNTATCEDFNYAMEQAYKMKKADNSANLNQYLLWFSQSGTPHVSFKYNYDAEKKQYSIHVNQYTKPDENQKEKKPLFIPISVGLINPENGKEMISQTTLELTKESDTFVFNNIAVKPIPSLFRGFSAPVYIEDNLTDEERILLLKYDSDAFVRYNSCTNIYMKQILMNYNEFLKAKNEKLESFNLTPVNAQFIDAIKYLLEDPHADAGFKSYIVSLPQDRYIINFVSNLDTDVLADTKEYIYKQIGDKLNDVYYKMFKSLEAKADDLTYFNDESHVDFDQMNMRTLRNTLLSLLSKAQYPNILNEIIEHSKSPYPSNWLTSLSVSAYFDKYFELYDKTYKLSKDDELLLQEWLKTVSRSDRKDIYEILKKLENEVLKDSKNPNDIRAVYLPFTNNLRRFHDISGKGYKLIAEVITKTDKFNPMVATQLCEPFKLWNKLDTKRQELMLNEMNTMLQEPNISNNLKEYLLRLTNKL

The experiment concerns the target Aminopeptidase N (Plasmodium falciparum (isolate 3D7)) (UniProt O96935). Description: P. falciparum M1AAP inhibitors, biochemical, fluorogenic H-Leu-NHMec substrate, 1536-well (AID 1445).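 Also: plate controls were DMSO full reaction for no effect and no enzyme background for full effect.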 Particulars: recombinant M1AAP, H-Leu-NHMec fluorogenic kinetic assay; at 30 µM, stronger effect = higher value unless noted.
As for `COc1ccccc1N(C)S(=O)(=O)c1ccc(C(=O)OCC(=O)Nc2cc(C)on2)cc1`, the inhibition is -7.23%.

On to `Cc1ccc(-c2csc3ncnc(SCC(=O)O)c23)cc1`, for which the inhibition was -4.79%.

In the case of `COc1ccc(-c2[nH]ncc2/C=C(/C#N)C(=O)NC2CCCCC2)cc1`, the inhibition is 7.83%.

Consider `O=C(O)Cn1cc(/C=N/NC(=O)c2cc3cc(Br)ccc3o2)c2ccccc21`, for which the inhibition is 18.5%.

In the case of `Cc1oc2c(cc(NS(=O)(=O)c3cccs3)c3ccccc32)c1C(=O)OC(C)C`, the inhibition is 3.76%.

For `COc1ccc(CNC(=O)C(c2ccncc2)N(C(=O)Cc2cccs2)c2ccccc2C)cc1` (stereo unspecified), the inhibition is -1.48%.

For `CCOP(=O)(O)c1cccc(OCCOCCOc2cccc(P(=O)(O)OCC)c2)c1`, the inhibition was -1.13%.

On to `Cc1c(N=Cc2nc3ccccc3[nH]2)c(=O)n(-c2ccccc2)n1C`, for which the inhibition is 17.4%.

Consider `CCOC(=O)c1ccc(NC(=O)CSc2ncccn2)cc1`, for which the inhibition is 25.8% (active).

Turning to `Cc1ccccc1OCCCC(=O)Nc1ccccc1C(F)(F)F`, the inhibition was -2.79%.

In the case of `COc1cc2c(cc1NC(=O)c1cc(-c3ccncc3)nc3ccc(C)cc13)oc1ccccc12`, the inhibition is 0.05%.

On to `Cc1ccc(S(=O)(=O)Nc2nc(C)c(C(=O)Nc3ccccc3)s2)cc1`, for which the inhibition was 4.37%.

`CC1Nc2ccccc2C(=O)N1NS(=O)(=O)c1ccccc1` (stereo unspecified): the inhibition is 1.49%.

Take `O=S(=O)(Nc1nc2ccccc2nc1Cl)c1ccccc1`: the inhibition is 7.23%.

On to `O=C(O)C(Cc1ccccc1)N1C(=O)/C(=C/c2ccccc2)SC1=S` (stereo unspecified), for which the inhibition was 18.4%.

For the molecule `COC(=O)C1=C(C(=O)OC)[C@@H]2N(Cc3ccccc3)c3ccccc3[C@@]23C[C@@H](C(=O)OC)N=C3N1`, the inhibition is 7.23%.

Take `O=Cc1c(OCc2ccccc2)ccc2ccccc12`: the inhibition was 16.3%.

In the case of `CC(=O)CCc1c(C)nc2ccc(C(=O)O)cc2c1Cl`, the inhibition is 11.9%.

Take `COc1ccc(CCNC(=O)C2CCN(S(=O)(=O)c3cc(OC)ccc3OC)CC2)cc1`: the inhibition was 14.3%.

For the molecule `Cc1ccc(-c2c(C#N)c(N)n3c(nc4ccccc43)c2C#N)cc1`, the inhibition was 25.5% (active).

As for `COc1cc(C2c3c(-c4ccccc4O)n[nH]c3C(=O)N2Cc2ccco2)cc(OC)c1OC` (stereo unspecified), the inhibition is 3.24%.

As to `COc1ccc(-c2nc(C#N)c(NCCCN3CCOCC3)o2)cc1`, the inhibition was 27.7% (active).

For `N#Cc1cc2c(nc1SCc1ccccc1)CCCCC2`, the inhibition is 5.06%.

As for `CCN(CC)Cc1c(O)c(Cl)cc2c3c(c(=O)oc12)CCCC3`, the inhibition is 9.62%.

As for `Cc1cccc(NC(=O)CCCN2C(=O)c3ccccc3C2=O)n1`, the inhibition was -6.68%.

For the molecule `Cc1oc2c(C)c3oc(=O)c4c(c3cc2c1C)CCC4`, the inhibition was 9.19%.

Consider `Cc1cccc(NC(=O)CN2CCSc3ccccc32)c1`, for which the inhibition is 6.82%.

With `C/C(CC(=O)Nc1cccc(C(F)(F)F)c1)=N/NC(=O)C(=O)NCCO`, the inhibition was 8.99%.

On to `COC(=O)c1cc(C(=O)OC)cc(N2C(=O)CC(NNC(=O)c3ccccc3Br)C2=O)c1` (stereo unspecified), for which the inhibition was 17.2%.

In the case of `COc1ccc(NC(=O)CSc2nnc(-c3ccccc3C)n2N)cc1`, the inhibition is 3.11%.

Regarding `CCOC(=O)CC(NC(=O)c1ccc(C)cc1)c1ccc(OC)cc1` (stereo unspecified), the inhibition was 5.77%.

For the molecule `O=C(O)c1ccc(-c2nc3ccccc3s2)o1`, the inhibition was -2.11%.

Take `CCN(CC)C(=O)c1ccc(-c2cccs2)s1`: the inhibition is 2.09%.

`O=[N+]([O-])c1ccc(O)c(NC(=S)Nc2ccccc2)c1`: the inhibition was -0.91%.

On to `COc1ccc(Nc2nc3ccccc3nc2NS(=O)(=O)c2cccs2)cc1`, for which the inhibition is 10.1%.

Turning to `CCCOC(=O)CSc1nc(N)c(C#N)c(-c2ccco2)c1C#N`, the inhibition was 8.7%.

`COCC(=O)N(Cc1ccccc1)c1ccccn1`: the inhibition was 17.1%.

For `O=C(Nc1ccc(F)cc1F)c1ccccc1-c1ccccc1`, the inhibition was -1.46%.

Regarding `CC1(C)Oc2ccc3ccc(=O)oc3c2-c2cn[nH]c21`, the inhibition was 26.5% (active).

As for `CN1CCN(Cc2c(O)c(Cl)cc3c(-c4ccccc4)cc(=O)oc23)CC1`, the inhibition is 19.7%.

As for `CCn1c(Cc2ccc(OC)cc2)nnc1SCC(=O)NC1CCCCC1`, the inhibition was 5.01%.

Consider `CCOC(=O)C1=C(C)NC2=C(C(=O)CCC2)C1c1ccc(O)c(OCC)c1` (stereo unspecified), for which the inhibition was -7%.

`O=C(NCc1ccc2c(c1)OCO2)C1CCCN1C(=O)Nc1ccccc1` (stereo unspecified): the inhibition is 11.3%.

For `Cc1cc(Cl)c2ccc(Cl)cc2n1`, the inhibition is 0.44%.

Regarding `CN1CCc2c(OCc3ccc(F)cc3)cccc2C1=O`, the inhibition was 3.15%.

As for `CS(=O)(=O)N(CC(=O)NCc1ccccc1Cl)C1CCCCC1`, the inhibition is -3.91%.

As to `O=C(N[C@@H](Cc1ccc(O)cc1)C(=O)O)C(c1ccccc1)c1ccccc1`, the inhibition was 1.32%.

For `COc1ccccc1/C=N/NC(=O)c1sc(C)nc1C`, the inhibition was 5.02%.

For the molecule `O=C(Nc1nc2ccccc2[nH]1)C1CC(=O)N(c2ccc3c(c2)OCCO3)C1` (stereo unspecified), the inhibition was -0.34%.

As for `CCN(CC)C(=O)c1sc2nc(-c3cccs3)cc(-c3cccs3)c2c1N`, the inhibition is 7.47%.

With `CC(=O)Nc1ccc(/C=N/NC(=O)c2cc3cc(C)ccc3nc2C)cc1`, the inhibition is 2.63%.

Consider `COc1ccc([N+](=O)[O-])cc1NC(=O)c1cc(C)c(C)o1`, for which the inhibition is 8.9%.

As for `COc1ccc(C(=O)/C(=C\c2sccc2C)c2nc3ccccc3o2)cc1`, the inhibition is 2.1%.

`COc1ccc(N2CCN(C(=O)CN3CCN(C(c4ccccc4)c4ccccc4)CC3)CC2)cc1`: the inhibition was 3.02%.

With `COc1ccccc1CNC(=O)C(Cc1c[nH]c2ccccc12)NC(=O)OCc1ccccc1` (stereo unspecified), the inhibition was 2.3%.

`O=C(N/N=C/c1ccco1)c1cc(Br)ccc1OCc1ccccc1`: the inhibition was 4.59%.

For the molecule `Clc1ccc(/C=N\Nc2ccccc2)cc1`, the inhibition is 4.31%.

In the case of `O=C(NCc1ccco1)C1CCN(S(=O)(=O)c2cccc3cccnc23)CC1`, the inhibition is 0.35%.

For the molecule `NC(=O)c1ccccc1N/C=C1\CCCCC1=O`, the inhibition is 10.2%.

In the case of `O=c1c(-c2c(O)cc(O)c3c(=O)cc(-c4ccc(O)cc4)oc23)c(-c2ccc(O)cc2)oc2cc(O)cc(O)c12`, the inhibition was 12%.

Consider `Cc1cc(C)nc(N/N=C/c2ccccc2OCc2ccc(Br)cc2)n1`, for which the inhibition is 1.44%.

Regarding `Nc1cccc(-c2nc3ccc(N)cc3s2)c1`, the inhibition was 8.49%.

Turning to `Cc1cc(SCC(=O)N/N=C/c2ccc(O)c(O)c2)c(C)cc1Br`, the inhibition was -0.74%.

On to `COc1ccc(N2CCN(Cc3nc4ccsc4c(=O)[nH]3)CC2)cc1`, for which the inhibition was 13.2%.

In the case of `CCCC(=O)NCc1cc(-c2nn(C)c(=O)c3ccccc23)ccc1C`, the inhibition is -1.83%.

`COCCNC(=S)Nc1ccc(N2CCCCC2)cc1`: the inhibition was 2.09%.

In the case of `CCOc1cccc(Nc2cc3n(c(=O)n2)CCc2cc(OC)c(OC)cc2-3)c1`, the inhibition was 12.6%.

Take `COc1ccc(/C=N/NC(=O)C(Cc2c[nH]c3ccccc23)NC(=O)OCC(C)C)cc1[N+](=O)[O-]` (stereo unspecified): the inhibition was 3.34%.

For `COc1ccccc1-c1n[nH]c(=S)n1-c1ccccc1`, the inhibition was 2.6%.

With `CCC1=NN2C(=N)/C(=C\c3cccn3-c3c(C)cccc3C)C(=O)N=C2S1`, the inhibition was 13.2%.

In the case of `COCCN(CCOC)Cc1c(O)ccc2c3c(c(=O)oc12)CCC3`, the inhibition is 4.7%.

Take `COCCCNC(=O)c1ccccc1Sc1ccc(NC(C)=O)nc1`: the inhibition was 2.96%.

Turning to `O=Cc1ccc2cccnc2n1`, the inhibition is 3.17%.

Take `CCOC(=O)c1ccccc1NC(=O)Cn1c(-c2nonc2N)nc2ccccc21`: the inhibition is -0.93%.

On to `CCOC(=O)c1ccc(NC(=S)NCCCN2CCOCC2)cc1`, for which the inhibition is -1.32%.

Consider `O=C(Cc1ccc(S(=O)(=O)N2CCOCC2)s1)NCC1CCCCC1`, for which the inhibition is 3.48%.

As to `COc1ccc(CNC(=O)CCCN2C(=O)c3ccccc3C2=O)cc1`, the inhibition was 1.01%.

In the case of `Cc1c(O)c(CN2CCCCC2)cc2c1oc(=O)c1ccccc12`, the inhibition is 1.46%.

As to `COC(=O)c1c(-c2ccc3ccccc3c2)csc1NC(=O)Cc1ccc(OC)c(OC)c1`, the inhibition was -5.43%.

For the molecule `CC(=O)Nc1ccc(S(=O)(=O)NCC(=O)OCC(=O)NC(=O)c2cccn2C)cc1`, the inhibition was 3.48%.

For the molecule `O=C(CC(C(=O)O)c1ccccc1)c1cccs1` (stereo unspecified), the inhibition was 3.01%.

`Cc1cc(C)c(S(=O)(=O)N2CCN(C)CC2)c(C)c1`: the inhibition was 4.18%.

With `NC(=O)CSc1nc2scc(-c3ccco3)c2c(=O)n1-c1ccccc1`, the inhibition was 18%.

With `COc1c(C)cc(C(=O)C2CCCN(C(=O)c3cccc(F)c3)C2)cc1C` (stereo unspecified), the inhibition is 0.9%.

Take `O=C(Nc1nnc(C2CC2)s1)C1CCCO1` (stereo unspecified): the inhibition is -7.06%.

For `Cn1c(=O)c(C(=O)COc2ccc(F)cc2Cl)c(N)n(Cc2ccccc2)c1=O`, the inhibition is 6.9%.

As to `COc1ccc(Oc2c(C)oc3c(CN(C)C)c(O)ccc3c2=O)cc1`, the inhibition is 2.59%.

As to `Cc1cc2cc(C#N)c(NCCNC(=S)NCCCN3CCOCC3)nc2cc1C`, the inhibition was 11%.

For the molecule `O=C(/C=C/c1ccc(-c2ccccc2)o1)c1ccccc1`, the inhibition is 4.34%.

`C/C(=N/NC(=O)CN1CCN(S(=O)(=O)c2ccc(Br)cc2)CC1)c1ccco1`: the inhibition was 3.47%.

For `CCC(CC)NC(=O)c1cccc(Br)c1`, the inhibition is 4.75%.

The values above are taken from PubChem BioAssay AID1445 (SRMLSC, 2008).
